Sampled rows, rich in hits. Any-hit rate of the full collection: about 1.1%.
BRCA1 expr act = BRCA1 expression activation; MCF7-BRCA1-FFLuc reporter, luminescence, 48 h; response scale: scaled: vehicle 0%, 10 µM genistein 100%; 380,000 compounds, 1.1% hits; Potency, µM (series often up to 46.1 µM), without a hit: top-dose activation, usual class: activators; further: potency means the concentration at half of the fitted maximal effect; nearly all actives have a fitted effect of over 80% in size
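Using MCF7 cells harboring a BRCA1 firefly luciferase reporter, plated 2 h before compound pinning, the screen measured luminescence after 48 h incubation. Responses were normalized to DMSO and 10 microM genistein, then fitted for concentration-effect.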
LDHA block = inhibitors of human lactate dehydrogenase A; purified LDHA, NADH/diaphorase-resazurin fluorescence; stronger effect = lower value; activity change, % (values are at about 110 or 230 µM); 480,000 compounds, 0.15% hits; AID 1347041; in the data active means activity change below about -30%; inconclusive means mostly about -25% to -30%;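 further: plate controls were DMSO wells for no effect and wells without enzyme for full effect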
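LDH5 2 nM; NADH 0.06 mM, pyruvate 0.2 mM; 200 mM Tris pH 7.4, EDTA, Tween-20; 5 min RT. Detection: diaphorase 0.133 mg/mL + resazurin 37 µM, fluorescence ex540/em590 at 0 and 20 min; normalized to enzyme-free and DMSO wells.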
PTHR1 ag = agonists of human PTHR1 parathyroid hormone receptor; Q03431; HEK293 GP2 PTHR1 cells, GloSensor cAMP luminescence, 1 h; Potency, µM (series often up to 115 µM), without a hit: top-dose activation, actives largely listed as activators; 410,000 compounds, 0.075% hits; further: potency means the concentration at half of the fitted maximal effect; nearly all actives have a fitted effect of over 55% in size
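HEK-293-derived GP2 cells expressing PTHR1 and a GloSensor cAMP reporter, 3,000/well, plated overnight, given luciferin plus IBMX (each 0.5 mM as added) for 1 h at 37 °C, then compound for 1 h at 37 °C. Luminescence was read after 15 min at room temperature.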
p53 reactivation = restores transcriptional activity of mutant p53. AID 504706. Potency, µM (series often up to 92.2 µM), for the others: top-dose activity change, positive = activation, hits mostly activators. 320,000 compounds, 0.063% hits. H1299 p53-A138V BP100-luciferase reporter, luminescence, 24 h; further: potency means the concentration at half of the fitted maximal effect; % of control where 0% means no effect; nearly all actives have a fitted effect of over 45% in size
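H1299 (p53-null), stable ts p53-A138V + BP100-Luc; 1000 cells/well, Opti-MEM/10% FBS; cpd 4 pt, 1:5; 24 h, 37 deg C, 5% CO2; detection reagent 10 min RT; luminescence.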
RGS4 inh = blocks human RGS4-accelerated GTP hydrolysis; P49798; Transcreener GDP fluorescence polarization, RGS4-accelerated GTP hydrolysis; Potency, µM (series often up to 114 µM), without a hit: top-dose activity change, negative = inhibition, usual class: inhibitors; 390,000 compounds, 0.039% hits; AID 504845; further: potency means the concentration at half of the fitted maximal effect; on the % scale 0 is the no-effect control and ±100 the full control effect; nearly all actives have a fitted effect of over 75% in size
Target sequence (P49798 whole entry, looked up): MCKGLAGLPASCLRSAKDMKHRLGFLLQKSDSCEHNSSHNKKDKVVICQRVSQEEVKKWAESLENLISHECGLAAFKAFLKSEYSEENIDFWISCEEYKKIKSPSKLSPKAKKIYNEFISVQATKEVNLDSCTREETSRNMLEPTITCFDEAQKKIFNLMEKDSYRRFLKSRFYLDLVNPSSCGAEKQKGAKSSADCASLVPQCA
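MLSMR compounds (23 nl, pin-transferred) preincubated 10 min at room temperature with a 500nM (2x) first reagent, then RGS4 at 900nM (2x) plus Transcreener GDP mix added; fluorescence polarization (620/688 nm) read before and after 90 min at 30 °C.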
* marks the source's active call; other numbers are inactive results; i = inactive; ? = inconclusive; . = no result shown; [ ] = remark or other dose. Unless noted, the call rests on the fitted dose curve; in most records, active means well fitted curve in the direction sought with a large enough effect; inconclusive means small, poorly fitted or top-dose-only effect, or another doubt; inactive means no such curve, though single readings can be large; an effect the other way counts as inactive or inconclusive.

SMILES	BRCA1 expr act	LDHA block	PTHR1 ag	p53 reactivation	RGS4 inh
CCOc1ccc(S(=O)(=O)Nc2nc3ccccc3nc2NC2CC(C)(C)NC(C)(C)C2)cc1	.	0	.	.	.
Cc1cc(/C=C2\SC(=S)NC2=O)c(C)n1C1CC1	13µM*	-6	-12%[57.5 µM]	15%	-25%
O=C1CC(=O)N(Cc2ccco2)C(=O)N1	0%	?	-25%[57.5 µM]	0%	-50%
CCCCC(=O)N(C)c1c(CC)nc2c(OCC(=O)N3CCOCC3)cccn12	19%	-37*	-1%	.	.
O=C(N/N=C/c1ccc2c(c1)OCO2)c1ccccn1	-50%	-3	-14%[57.5 µM]	-5%	8%
Nc1ccc(CSc2ccc(Cl)cc2)c(Cl)c1	1.8µM*	10	-20%	.	0%
Cc1c(C(=O)N(C)Cc2ccccc2)sc2nc(-c3ccc(F)cc3)cn12	.	2	-66%	.	-24%
COC(=O)/C=C/c1ccc(OCc2ccc(Br)cc2)c(OC)c1	.	2	.	.	.
O=c1[nH]c(SCc2ccc(Cl)cc2)nc2ccsc12	4.5µM*	-9	-13%	14%	-8%
CCc1ccc(NC(=O)C(=O)NCc2ccccn2)cc1	3.5µM*	-1	-27%	4%	1%
COc1ccc2c(c1)CCc1c(C(=O)N3CCOCC3)noc1-2	2.8µM*	9	-44%[57.5 µM]	13%	-24%
CCN(C(=O)CSc1nnc(Nc2ccccc2)s1)C1CCS(=O)(=O)C1 (configuration not stated)	23%	0	i	2%	1%
O=C(Nc1cccc(C(=O)Nc2ccc(S(=O)(=O)O)c3cc(S(=O)(=O)O)cc(S(=O)(=O)O)c23)c1)Nc1cccc(C(=O)Nc2ccc(S(=O)(=O)O)c3cc(S(=O)(=O)O)cc(S(=O)(=O)O)c23)c1	-7%	-112*	.	.	42%[56.9 µM]
O=C(c1ccccc1Br)N(Cc1ccc2cc[nH]c2c1)C1CC1	.	5	.	.	.
Cc1ccc(CNC(=O)Nc2ccccc2)cc1	3.5µM*	-4	-12%[57.5 µM]	16%	-37%
Fc1ccc(CNC(=S)Nc2cccc(F)c2)cc1	.	0	.	.	.
O=C(Nc1ccc(Cl)cc1)C1C2CCCCC21 (configuration not stated)	2.2µM*	-2	0%	.	-13%
COc1cccc(-c2noc(-c3ccoc3C)n2)c1	2%	-15	-35%	?	-13%
O=S(=O)(Cc1noc(-c2ccc(Cl)cc2)n1)Cc1ccco1	7.9µM*	-6	i	1%	?
O=C(Nc1ccc2c(c1)OCCO2)c1c(F)cccc1F	2.5µM*	-2	-8%	22µM*	16%
O=C(CSc1ccccn1)Nc1ccc2c(c1)CCC2	10µM*	-3	-9%	8%	-19%
COc1ccc(-c2coc3cc(OCC#N)ccc3c2=O)cc1OC	.	16	.	.	.
COc1ccc2cc(/C=C(\NC(=O)c3ccccc3)C(=O)NCCO)c(Cl)nc2c1	.	-2	.	.	.
C(=NOCc1ccccc1)c1ccccn1	10µM*	-13	-51%	.	.
Cc1ccc(-c2nnc(Cc3ccc(Cl)cc3)o2)cc1	13µM*	-3	-15%	?	8%
SMILES	BRCA1 expr act	LDHA block	PTHR1 ag	p53 reactivation	RGS4 inh
CCN(CC)S(=O)(=O)c1cccc(C(=O)NCCc2ccccc2)c1	6.3µM*	1	i	.	-9%
O=C(CN1CCCCC1)Nc1nc(-c2ccc(Cl)cc2)cs1	92%	-11	-31%	3%	12%
CCOC(=O)c1ccc(-c2ccc(/C=C(/C#N)C(=O)N3CCOCC3)o2)cc1	.	7	.	.	.
N/C(=N\OC(=O)c1ccc(F)cc1)c1cccc([N+](=O)[O-])c1	39%	-12	-36%	-1%	18%
CSCCC(NC(=O)c1ccco1)C(=O)NC1CCC(C)CC1 (configuration not stated)	3.5µM*	-1	-7%	14%	5%
CCCc1ccc2oc(C(=O)NCCc3nc(C(=O)OCC)cs3)c(C)c2c1	-8%	3	-40%	.	14%
O=C(CCc1cccc(F)c1)NC1CC2CC1C1CCCC21 (configuration not stated)	.	-2	.	.	.
Cc1ccc(-c2nc(Cn3cnc4sccc4c3=O)co2)c(C)c1	.	-1	.	.	.
Cc1ccc(C(=O)/C=C\N(C)C)cc1	.	-1	.	.	.
CCN(CC)c1ccc(/C=N/N2CCOCC2)c(O)c1	6.3µM*	8	i	?	-22%
CCSc1nnc(NC(=O)c2ccc3nc[nH]c3c2)s1	3.2µM*	2	-38%	18%	-9%
O=C(N/N=C/c1cccc2ccccc12)c1cccs1	4µM*	-3	-2%	?	-2%
CCCn1nnc(NC(=O)c2ccccc2Cl)n1	11µM*	-7	-10%[57.5 µM]	12%	5%
O=C(COc1cccnc1[N+](=O)[O-])Nc1ncc(Cl)cc1Cl	23%	5	0%	11%	-54%
Cc1ccc(/C=N/NC(=O)CCc2ccccc2)cc1	.	11	.	.	.
O=C(Nc1ccccc1)c1ccn[nH]1	7.1µM*	-9	-11%[57.5 µM]	9%	16%
COCCNC(=O)c1cc(-c2ccc3c(c2)OCO3)on1	32%	-11	-16%	20µM*	-33%
O=C(CSc1nnc(C2CC2)n1C1CC1)c1ccc(F)cc1	69%	-1	-10%	?	21%
c1cncc(CSc2ccc(-c3ccc4c(c3)OCO4)nn2)c1	5.6µM*	-6	-31%	?	3%
COc1ccc(-c2coc3cc(O)ccc3c2=O)cc1	?	-5	-85%	.	12%
N=c1nc(-c2ccccc2)n(-c2ccccc2)s1	27%	-71*	.	.	?
COc1ccc(-c2csc(C(O)c3ccccc3)n2)cn1 (configuration not stated)	11µM*	-3	-13%	.	.
CCOc1ccc(/C=C/C(=O)c2ccccc2)cc1	13µM*	-13	-43%	?	-6%
Cn1c(CN2CCCC2)nc2cc(NC(=O)Nc3ccccc3)ccc21	11µM*	0	-9%[57.5 µM]	?	13%
OC[C@H]1OC(O)[C@H](O)[C@@H](O)[C@H]1O (some centres not stated)	-7%	-8	-16%	8%	-11%
COc1ccc2nc(SCC(=O)N3N=C(c4cccs4)CC3c3ccco3)[nH]c2c1 (configuration not stated)	.	14	.	.	.
Cc1cc(C)c2nc(SCC(=O)NC(N)=O)cc(C)c2c1	.	-34*	.	.	.
CCOc1cc(/C=C2\NC(=O)NC2=O)ccc1OCc1ccc(C(=O)O)cc1	.	9	.	.	.
COc1ccc(/C=C/C(=O)Nc2cccc(C(C)=O)c2)cc1	4.5µM*	-9	-44%	?	-20%
